BLM helicase inh: blocks DNA unwinding by human BLM helicase; actives 0.2% (n = 350,000); P54132; recombinant BLM DNA unwinding, fluorescence dequenching; AID 2528; Potency, µM (titrated, usually from 56.1 µM), usual class: inhibitors; further: nearly all actives have a fitted effect of over 35% in size
TDP1 inh: TDP1 (human) enzyme inhibition | Q9NUW8 | recombinant TDP1, AlphaScreen DNA substrate cleavage | Potency, µM (series often up to 130 µM), most hits filed as inhibitors | actives 0.28% (n = 350,000) | AID 485290; further: nearly all actives have a fitted effect of over 40% in size
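E. coli-derived human Tdp1, 1 nM final. Cpd preinc 15 min RT; substrate 15 nM final, 5 min RT; AS bead mix 10 ug/ml final, 10 min RT. Signal loss = tyrosine-FITC cleavage. No-enzyme wells = max signal.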
APEX1 inh: inhibitors of human APE1 endonuclease; actives 0.35% (n = 350,000); recombinant APE1, TAMRA/BHQ-2 abasic DNA cleavage fluorescence; Potency, µM (titrated, usually from 65.8 µM), usual class: inhibitors; P27695; further: nearly all actives have a fitted effect of over 55% in size
Target sequence (P27695 whole entry, looked up): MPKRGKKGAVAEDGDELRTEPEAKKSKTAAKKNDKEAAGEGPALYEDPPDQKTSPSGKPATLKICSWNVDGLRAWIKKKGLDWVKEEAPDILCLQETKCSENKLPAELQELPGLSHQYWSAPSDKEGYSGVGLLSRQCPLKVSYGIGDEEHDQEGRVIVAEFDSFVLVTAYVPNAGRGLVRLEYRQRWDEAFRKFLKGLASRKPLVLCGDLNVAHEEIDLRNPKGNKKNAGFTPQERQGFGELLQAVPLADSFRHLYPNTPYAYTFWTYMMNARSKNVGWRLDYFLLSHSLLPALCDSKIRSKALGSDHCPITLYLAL
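Incision of a quenched TAMRA/BHQ-2 THF abasic-site duplex (50 nM) by 0.75 nM APE1, after 15 min compound preincubation, measured as fluorescence increase over three 60 s reads. Values normalized to buffer, DMSO and NSC13755 control wells.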
KAT2A inh: GCN5L2 (KAT2A) acetyltransferase inhibition. Q92830. GCN5L2 HAT assay, ThioGlo1 CoA-SH fluorescence. Potency, µM (doses to about 58.9 µM), usual class: inhibitors. actives 0.21% (n = 390,000)
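ThioGlo1-coupled HAT assay: 20nM GCN5L2, 70uM acetyl-CoA, 75uM H3(1-25) peptide, pH 7.5. Fluorescence read at 340/540nm at start and after 20 min at room temperature.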
RGS4 inhibitor: human RGS4 inhibition; actives 0.039% (n = 390,000); Potency, µM (series often up to 114 µM), actives largely listed as inhibitors; Transcreener GDP fluorescence polarization, RGS4-accelerated GTP hydrolysis; further: nearly all actives have a fitted effect of over 75% in size
Target sequence (P49798 whole entry, looked up): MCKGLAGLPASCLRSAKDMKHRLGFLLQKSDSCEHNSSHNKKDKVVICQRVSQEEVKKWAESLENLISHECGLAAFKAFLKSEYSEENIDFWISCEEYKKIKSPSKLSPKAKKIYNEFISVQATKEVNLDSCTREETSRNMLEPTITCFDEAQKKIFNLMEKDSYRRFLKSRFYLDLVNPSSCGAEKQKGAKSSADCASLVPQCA
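MLSMR compounds (23 nl, pin-transferred) preincubated 10 min at room temperature with a 500nM (2x) first reagent, then RGS4 at 900nM (2x) plus Transcreener GDP mix added; fluorescence polarization (620/688 nm) read before and after 90 min at 30 °C.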
RECQ1 inh-1: blocks DNA unwinding by human RECQ1 | RECQ1 DNA unwinding, red fluorescence kinetic read | Potency, µM (highest dose often 57.3 µM), hits mostly inhibitors | actives 0.54% (n = 240,000); further: nearly all actives have a fitted effect of over 30% in size
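RECQ1T1 50 nM; forked duplex (20 bp + 30-nt ss tails) 200 nM, ATP 2 mM final; pH 8.0, 2 mM MgCl2, 2.5 ug/ml poly(dI-dC); 15 min compound preincubation; discontinuous kinetic read over 2 h at RT.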
RECQ1 conf: confirmation of human RECQ1 helicase inhibitors; shares compounds with RECQ1 inh-1; RECQ1 helicase DNA unwinding, fluorescence; Potency, µM (highest dose often 229 µM), usual class: inhibitors; actives 28% (n = 610); further: nearly all actives have a fitted effect of over 45% in size
ADP FP counter: displaces ADP in a fluorescence polarization counter-screen for RECQ1 hits; shares compounds with RECQ1 inh-1; ADP fluorescence polarization displacement counterscreen; Potency, µM (doses to about 228 µM), actives largely listed as inhibitors; actives 27% (n = 530); AID 2711; further: nearly all actives have a fitted effect of over 45% in size
RECQ1 inh-2: blocks human RECQ1 DNA unwinding; shares compounds with RECQ1 inh-1; recombinant RECQ1 DNA unwinding, red fluorescence; Potency, µM (series often up to 119 µM), hits mostly inhibitors; actives 15% (n = 1,100); AID 504841; further: nearly all actives have a fitted effect of over 50% in size
Hits are given with their value; . = inactive; ? = inconclusive; / = no result shown; [ ] = dose if it differs, or a comment. Hits are enriched below; roughly 0.87% of the tested compounds scored in any of these assays. The call rests on the fitted dose curve; in most records, active means well fitted curve in the direction sought with a large enough effect; inconclusive means small, poorly fitted or top-dose-only effect, or another doubt; inactive means no such curve, though single readings can be large; an effect the other way counts as inactive or inconclusive.

SMILES	BLM helicase inh	TDP1 inh	APEX1 inh	KAT2A inh	RGS4 inhibitor	RECQ1 inh-1	RECQ1 inh-2	others
CCCCN(C(=O)c1cccc(N2C(=O)c3ccccc3C2=O)c1)c1c(N)n(CC(C)C)c(=O)[nH]c1=O	/	.	.	.	.	/	/
Cc1cc(N2C(=O)c3ccccc3C2=O)no1	/	.	/	/	/	/	/
CNc1cccc(S(=O)(=O)N2CCN(S(=O)(=O)c3ccc4c(c3)OCCO4)CC2)c1	/	.	/	/	/	/	/
COc1ccc(OC)c(-c2c3cc(O)c(=O)cc-3oc3cc(O)c(O)cc23)c1	28.2µM	.	31.6µM	?	?	35.5µM	39.8µM
CCc1ccc(C(=O)C(C)CN2CCCCC2)cc1 (stereo not drawn)	.	/	/	.	/	/	/
O=C1CSC(=S)N1Cc1cccnc1	.	.	?	.	?	25.1µM	?
O=C1c2nc3cc(-c4ccco4)[nH]n3c(=O)c2CN1Cc1ccccc1	?	/	.	?	.	11.2µM	.	RECQ1 conf=?;ADP FP counter=63.1µM
CCc1ccc(N2C(=O)CN(Cc3sccc3C)C2=S)cc1	.	.	.	.	.	1.6µM	.	RECQ1 conf=.;ADP FP counter=.
O=C(CCNS(=O)(=O)c1ccc2c(c1)CCN2C(=O)C1CC1)N1CCN(c2cccc(C(F)(F)F)c2)CC1	.	.	/	.	.	/	/
O=C(O)CC/C(=C\c1ccc(N2CCCC2)c([N+](=O)[O-])c1)c1nc2ccccc2s1	?	/	?	.	.	?	?
COC(=O)N1CCCc2cc(S(=O)(=O)NCc3ccccc3)ccc21	.	.	/	.	.	/	/
CCc1nc2ccc(C(=O)NCCc3ccc(OC)c(OC)c3)cc2nc1CC	.	.	.	.	.	/	/
C[C@H]1Cc2c(-c3ccccc3)nc3c(c2CO1)CN(C(=O)C1CCCCC1)CC3	.[12.4 µM]	.[12.3 µM]	.[12.4 µM]	/	/	.[11.5 µM]	/
Cn1nnc(NC(=O)c2ccc(C(C)(C)C)cc2)n1	.	.	.	.	.	20µM	.
CCN(CC)S(=O)(=O)c1ccc(C(=O)NC(=S)N(CCC#N)Cc2cccnc2)cc1	.	.	.	.	.	.	/	RECQ1 conf=.;ADP FP counter=.
CCCCn1c(SCC(=O)c2ccc(O)c(O)c2)nc2ccsc2c1=O	.	.	.	.	.	22.4µM	8.91µM
CN(C)CCNc1nc(S(=O)(=O)c2ccccc2)c(Cl)s1	.	.	.	.	.	.	/
O=C1/C(=C/c2ccco2)SC(=S)N1c1cccnc1	32µM	/	4µM	28µM	?	8.9µM	/	RECQ1 conf=50µM;ADP FP counter=50µM
CCc1ccccc1NNC(=O)c1sccc1Cl	/	/	/	/	.	/	/
Nc1nc(Nc2cccc(Cl)c2)nc(NCc2ccco2)c1[N+](=O)[O-]	?	.	.	.	.	?	79µM
Cc1ccc(NS(=O)(=O)c2ccc(Cl)cc2)cc1C	/	.	/	/	/	/	/
O=C[C@H](O)[C@@H](O)[C@@H](O)[C@H](O)CO	/	/	.	/	/	/	/
c1csc(Cc2nn3c(-c4ccncc4)nnc3s2)c1	.	/	?	.	.	10µM	.	ADP FP counter=.
COc1cc(/C=C2\Oc3cc(O)ccc3C2=O)ccc1O	.	/	.	?	.	?	79.4µM
O=C1c2cc(Cl)ccc2-c2c(O)cc(Cl)cc21	/	/	/	/	.	/	/
SMILES	BLM helicase inh	TDP1 inh	APEX1 inh	KAT2A inh	RGS4 inhibitor	RECQ1 inh-1	RECQ1 inh-2	others
CC(C)(C)C(=O)OCCNc1nc(-c2ccccc2)nc2ccccc12	.	.	.	.	.	7.94µM	.	RECQ1 conf=.
CC(=O)c1ccc(S(=O)(=O)Nc2ccc(-c3ccc4nnc(C)n4n3)cc2)cc1	.	.	?	.	.	?	?
Cn1c(N)c(C(=O)COC(=O)c2cc(-c3ccccc3)nc3ccccc23)c(=O)n(Cc2ccccc2)c1=O	.	.	.	.	.	.	/
COc1ccc(/C=C(\C#N)c2nc3ccccc3[nH]2)cc1O	.	/	.	.	.	/	/
CCOC(=O)C1=C(O)/C(=C/c2cc(OC)c(O)c(OC)c2)SC1=Nc1ccc(OC)cc1	.	.	?	.	.	14.1µM	?
Nc1nc(Nc2ccc(Cl)cc2)nc(NCc2ccco2)c1[N+](=O)[O-]	?	.	.	.	.	16µM	79µM	RECQ1 conf=32µM;ADP FP counter=.
CC(C)(C)n1ncc2c(=O)n(Cc3ccc(SC(F)(F)F)cc3)cnc21	/	/	.	/	/	/	/
COc1ncnc2c1NC1=C(S2)C(=NCCC(=O)O)CC(C)(C)C1	?	.	?	.	.	?	79.4µM
CC1CCCN(C(=S)SCC(=O)c2cc(Br)cc(Br)c2O)C1 (stereo not drawn)	.	.	.	.	?	?	.
O=C1CSC(=S)N1c1cccnc1	.	.	.	.	.	31.6µM	.
Cc1noc(C)c1S(=O)(=O)N1CCc2nc(COc3ccccc3)c3c(c2C1)CO[C@@H](C)C3	.[12.4 µM]	.[12.3 µM]	.[12.4 µM]	/	/	.[11.5 µM]	/
O[C@@H]1CO[C@H]2[C@@H]1OC[C@@H]2O	.	/	/	.	/	/	/
O=C1CCc2cc(S(=O)(=O)Nc3ccc4c(c3)CCC4)ccc2N1	/	.	/	/	/	/	/
Cc1ccc(NC2=Nc3ccccc3N3C2=Nc2c(c(C)nn2-c2ccccc2)C3c2ccc(O)c(O)c2)cc1 (stereo not drawn)	.	.	.	.	.	31.6µM	?
COC(=O)c1ccccc1S(=O)(=O)N1CCc2nc(-c3ccccc3)c3c(c2C1)CO[C@@H](C)C3	.[12.4 µM]	.[12.3 µM]	.[12.4 µM]	/	/	.[11.5 µM]	/
CC(O)c1c(-c2ccccc2)nn(C)c1Cl (stereo not drawn)	.	.	.	.	.	40µM	.
O=S(=O)(c1cccc(F)c1)N1CCN(c2nc(-c3cccs3)nc3ccccc23)CC1	/	/	/	/	.	/	/

Bioassay records as filed in PubChem BioAssay.
